Reference: the supplement of paper PMC10849652
The full data set covers some 7,900 targets. This sample favours those with a hit. About 0.6% of all pairs of compound and target were hits.

Experiments:
Test in all cases: log2 fold change, soluble protein after heating vs DMSO (PISA); higher = thermal stabilisation; K562 cells, 10 uM, 30 min; active = over 0.2 and 3.5 SD of the protein, either way, in both replicates (recomputed)
[1] = compound: CC1=C(C=C(C=C1)NC(=O)C2=CC(=CC=C2)C(C)(C)C#N)NC3=CC4=C(C=C3)N=CN(C4=O)C
How it was run: (§1)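 K562 cells (2×10^6 cells/mL) were treated with 10 μM compound for 30 min, and aliquots were heated for 3 min over 48°C-58°C. Pooled aliquots were extracted in PBS with 0.5% NP-40 at 4°C, and the supernatant after 21,000xg for 90 min was measured by TMTpro 16plex LC-MS/MS with channel sums equalised. Reported thermal stability, relative to control samples and from duplicates, is a log2 fold change.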

[2] = compound: CC1=C(C=C(C=C1)NC(=O)C2=CC(=CC=C2)N(C)C)NC(=O)C3=CC=C(C=C3)O
How it was run: as §1

[3] = compound: CC1=CC=C(C=C1)SC2=C3C=C(SC3=CN=C2)C(=O)N
How it was run: as §1

[4] = compound: CC1=NC(=CC=C1)C2=C(N=C(N2)C(C)(C)C)C3=CC4=NC=CN=C4C=C3
How it was run: as §1

[5] = compound: CCCCN(Cc1ccc(C(=O)NO)cc1)C(=O)Nc1ccccc1 [Nexturastat A]
How it was run: as §1

[6] = compound: CCCS(=O)(=O)Nc1ccc(F)c(C(=O)c2c[nH]c3ncc(-c4ccc(Cl)cc4)cc23)c1F [vemurafenib]
How it was run: as §1

[7] = compound: CCCS(=O)(=O)Nc1ccc(F)c(C(=O)c2c[nH]c3ncc(Cl)cc23)c1F
How it was run: as §1

[8] = compound: CCCc1cc(C)[nH]c(=O)c1CNC(=O)c1cc(-c2ccnc(N3CCN(C)CC3)c2)cc2c1cnn2C(C)C
How it was run: as §1

[9] = compound: CCN(CC)Cc1ccc2cc(COC(=O)Nc3ccc(C(=O)NO)cc3)ccc2c1 [givinostat]
How it was run: as §1

[10] = compound: CCN(CCCOc1ccc2c(Nc3cc(CC(=O)Nc4cccc(F)c4)[nH]n3)ncnc2c1)CCOP(=O)(O)O [barasertib]
How it was run: as §1

Measured: log2 fold change

DYRK1A isoform 2 (UniProt Q13627)
inactive: [1] -0.025 | [2] 0.061 | [3] 0.003 | [4] -0.005 | [5] -0.032 | [6] -0.021 | [7] -0.024 | [8] -0.019 | [9] 0.038 | [10] 0.004

DMXL1 (UniProt Q9Y485)
inactive: [1] -0.075 | [2] -0.004 | [3] 0.025 | [4] 0.017 | [5] 0.044 | [6] 0.008 | [7] 0.032 | [8] 0.043 | [9] 0.076 | [10] 0.068

FAM50A (UniProt Q14320)
UniProt Q14320, sequence (Q14320 whole entry, looked up): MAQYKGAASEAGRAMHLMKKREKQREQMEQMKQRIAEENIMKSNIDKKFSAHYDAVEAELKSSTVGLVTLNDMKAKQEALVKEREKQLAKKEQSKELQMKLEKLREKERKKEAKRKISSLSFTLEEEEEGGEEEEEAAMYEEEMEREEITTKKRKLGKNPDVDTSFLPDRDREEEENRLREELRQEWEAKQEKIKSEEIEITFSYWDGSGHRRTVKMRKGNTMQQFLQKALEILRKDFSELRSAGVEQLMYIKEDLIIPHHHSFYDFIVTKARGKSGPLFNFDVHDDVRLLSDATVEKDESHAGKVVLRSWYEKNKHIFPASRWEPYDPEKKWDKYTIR
inactive: [1] 0.041 | [2] -0.059 | [3] 0.019 | [4] 0.057 | [5] -0.069 | [6] 0.049 | [7] 0.035 | [8] 0.014 | [9] 0.102 | [10] 0.026

DTNBP1 (UniProt Q96EV8)
UniProt Q96EV8, sequence (Q96EV8 whole entry, looked up): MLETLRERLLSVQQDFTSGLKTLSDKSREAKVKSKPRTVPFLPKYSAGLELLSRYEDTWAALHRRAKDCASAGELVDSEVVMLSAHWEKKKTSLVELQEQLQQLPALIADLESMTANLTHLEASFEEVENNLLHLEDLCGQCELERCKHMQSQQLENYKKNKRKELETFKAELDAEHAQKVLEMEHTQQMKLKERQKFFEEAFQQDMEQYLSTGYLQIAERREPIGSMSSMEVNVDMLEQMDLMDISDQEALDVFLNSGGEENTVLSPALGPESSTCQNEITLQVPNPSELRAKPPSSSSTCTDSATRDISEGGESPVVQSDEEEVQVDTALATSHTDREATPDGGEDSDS
inactive: [1] -0.078 | [2] 0.006 | [3] 0.001 | [4] 0.055 | [5] -0.022 | [6] 0.021 | [7] 0.017 | [8] -0.026 | [9] -0.014 | [10] 0.01

DPH5 isoform 5 (UniProt Q9H2P9)
UniProt Q9H2P9, sequence (Q9H2P9 whole entry, looked up): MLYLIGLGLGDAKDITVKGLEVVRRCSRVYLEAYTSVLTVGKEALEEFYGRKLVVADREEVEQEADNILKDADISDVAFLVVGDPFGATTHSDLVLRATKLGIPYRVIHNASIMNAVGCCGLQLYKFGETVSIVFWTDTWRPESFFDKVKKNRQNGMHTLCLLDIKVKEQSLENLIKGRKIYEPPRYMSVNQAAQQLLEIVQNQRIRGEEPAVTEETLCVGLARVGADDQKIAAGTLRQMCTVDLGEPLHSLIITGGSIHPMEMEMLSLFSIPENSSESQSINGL
inactive: [1] 0.009 | [2] -0.01 | [3] 0.046 | [4] 0.042 | [5] -0.079 | [6] -0.041 | [7] 0.087 | [8] -0.045 | [9] -0.105 | [10] -0.006

EXTL2 (UniProt Q9UBQ6)
UniProt Q9UBQ6, sequence (Q9UBQ6 whole entry, looked up): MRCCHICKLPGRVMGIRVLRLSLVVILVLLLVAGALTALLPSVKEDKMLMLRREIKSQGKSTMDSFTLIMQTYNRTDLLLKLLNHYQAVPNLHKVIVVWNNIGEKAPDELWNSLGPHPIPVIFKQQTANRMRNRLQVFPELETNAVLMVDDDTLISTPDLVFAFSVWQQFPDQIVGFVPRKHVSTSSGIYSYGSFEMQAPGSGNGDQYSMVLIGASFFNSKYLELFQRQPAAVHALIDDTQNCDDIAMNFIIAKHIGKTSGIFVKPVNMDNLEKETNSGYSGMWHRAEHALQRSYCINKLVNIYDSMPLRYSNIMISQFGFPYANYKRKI
inactive: [1] 0.072 | [2] -0.003 | [3] -0.017 | [4] -0.003 | [5] -0.163 | [6] -0.002 | [7] -0.031 | [8] -0.043 | [9] -0.039 | [10] -0.053

DBN1 isoform 3 (UniProt Q16643)
UniProt Q16643, sequence (Q16643 whole entry, looked up): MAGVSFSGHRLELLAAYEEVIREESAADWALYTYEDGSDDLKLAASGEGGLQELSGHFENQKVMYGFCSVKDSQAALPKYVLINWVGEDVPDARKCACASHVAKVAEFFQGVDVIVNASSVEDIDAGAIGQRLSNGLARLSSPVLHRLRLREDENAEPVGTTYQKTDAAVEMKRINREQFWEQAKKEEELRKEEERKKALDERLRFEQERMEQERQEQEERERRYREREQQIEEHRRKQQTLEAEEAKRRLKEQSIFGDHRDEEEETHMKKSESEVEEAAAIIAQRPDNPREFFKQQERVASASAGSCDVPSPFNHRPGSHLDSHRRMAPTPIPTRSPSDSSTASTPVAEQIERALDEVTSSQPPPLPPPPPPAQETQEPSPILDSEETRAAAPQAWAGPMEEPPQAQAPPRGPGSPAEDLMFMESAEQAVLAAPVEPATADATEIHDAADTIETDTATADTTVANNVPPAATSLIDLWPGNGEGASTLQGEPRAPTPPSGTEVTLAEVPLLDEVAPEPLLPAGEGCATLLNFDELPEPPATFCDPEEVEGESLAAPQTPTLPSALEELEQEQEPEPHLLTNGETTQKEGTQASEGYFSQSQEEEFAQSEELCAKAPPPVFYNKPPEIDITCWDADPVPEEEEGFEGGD
inactive: [1] -0.079 | [2] 0.045 | [3] 0.016 | [4] -0.002 | [5] 0.104 | [6] 0.075 | [7] 0.032 | [8] -0.062 | [9] -0.026 | [10] -0.038

DIP2A (UniProt Q14689)
UniProt Q14689, sequence (Q14689 whole entry, looked up): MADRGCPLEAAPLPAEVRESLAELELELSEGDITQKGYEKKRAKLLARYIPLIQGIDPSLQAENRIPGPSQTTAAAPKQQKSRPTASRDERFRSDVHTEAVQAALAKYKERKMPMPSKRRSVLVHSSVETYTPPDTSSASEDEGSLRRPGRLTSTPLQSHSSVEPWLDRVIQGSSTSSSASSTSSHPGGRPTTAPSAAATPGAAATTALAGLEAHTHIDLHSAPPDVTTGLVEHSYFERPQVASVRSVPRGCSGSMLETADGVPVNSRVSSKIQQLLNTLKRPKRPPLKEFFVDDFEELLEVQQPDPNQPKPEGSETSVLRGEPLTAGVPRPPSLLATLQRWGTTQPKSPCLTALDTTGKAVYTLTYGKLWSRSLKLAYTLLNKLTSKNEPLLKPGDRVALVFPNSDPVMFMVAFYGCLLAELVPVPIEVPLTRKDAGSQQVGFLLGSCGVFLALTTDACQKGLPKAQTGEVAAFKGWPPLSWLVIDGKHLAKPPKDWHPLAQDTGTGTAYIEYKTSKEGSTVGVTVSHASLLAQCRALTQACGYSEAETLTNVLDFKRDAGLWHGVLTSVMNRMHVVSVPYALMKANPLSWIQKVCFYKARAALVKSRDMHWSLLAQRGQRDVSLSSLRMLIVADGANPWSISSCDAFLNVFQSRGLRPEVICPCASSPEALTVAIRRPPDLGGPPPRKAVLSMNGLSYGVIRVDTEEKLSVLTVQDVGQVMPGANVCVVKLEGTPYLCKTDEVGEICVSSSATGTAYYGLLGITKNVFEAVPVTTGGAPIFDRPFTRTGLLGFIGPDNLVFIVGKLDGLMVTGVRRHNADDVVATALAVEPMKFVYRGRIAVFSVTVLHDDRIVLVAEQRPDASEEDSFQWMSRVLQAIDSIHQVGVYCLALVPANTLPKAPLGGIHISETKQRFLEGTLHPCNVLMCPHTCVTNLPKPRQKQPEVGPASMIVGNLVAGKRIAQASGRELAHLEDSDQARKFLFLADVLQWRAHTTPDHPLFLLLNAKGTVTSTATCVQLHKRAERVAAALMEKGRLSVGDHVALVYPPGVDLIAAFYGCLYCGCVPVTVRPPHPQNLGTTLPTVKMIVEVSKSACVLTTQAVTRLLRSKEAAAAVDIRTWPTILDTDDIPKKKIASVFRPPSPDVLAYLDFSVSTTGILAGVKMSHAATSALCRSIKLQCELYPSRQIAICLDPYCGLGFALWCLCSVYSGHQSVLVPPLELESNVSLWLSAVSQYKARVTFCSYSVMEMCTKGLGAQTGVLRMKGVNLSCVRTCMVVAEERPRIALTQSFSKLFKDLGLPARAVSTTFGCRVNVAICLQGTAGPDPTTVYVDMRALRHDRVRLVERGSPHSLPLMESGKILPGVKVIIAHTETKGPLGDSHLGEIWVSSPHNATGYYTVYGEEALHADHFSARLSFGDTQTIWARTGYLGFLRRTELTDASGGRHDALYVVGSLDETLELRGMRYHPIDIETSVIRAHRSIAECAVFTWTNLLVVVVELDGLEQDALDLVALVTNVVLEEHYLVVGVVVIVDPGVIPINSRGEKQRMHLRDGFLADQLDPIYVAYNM
inactive: [1] 0.032 | [2] -0.013 | [3] -0.007 | [4] 0.07 | [5] -0.119 | [6] 0.05 | [7] -0.009 | [8] 0.336 | [9] -0.05 | [10] 0.118

CUX1 isoform 2 (UniProt Q13948)
UniProt Q13948, sequence (Q13948 whole entry, looked up): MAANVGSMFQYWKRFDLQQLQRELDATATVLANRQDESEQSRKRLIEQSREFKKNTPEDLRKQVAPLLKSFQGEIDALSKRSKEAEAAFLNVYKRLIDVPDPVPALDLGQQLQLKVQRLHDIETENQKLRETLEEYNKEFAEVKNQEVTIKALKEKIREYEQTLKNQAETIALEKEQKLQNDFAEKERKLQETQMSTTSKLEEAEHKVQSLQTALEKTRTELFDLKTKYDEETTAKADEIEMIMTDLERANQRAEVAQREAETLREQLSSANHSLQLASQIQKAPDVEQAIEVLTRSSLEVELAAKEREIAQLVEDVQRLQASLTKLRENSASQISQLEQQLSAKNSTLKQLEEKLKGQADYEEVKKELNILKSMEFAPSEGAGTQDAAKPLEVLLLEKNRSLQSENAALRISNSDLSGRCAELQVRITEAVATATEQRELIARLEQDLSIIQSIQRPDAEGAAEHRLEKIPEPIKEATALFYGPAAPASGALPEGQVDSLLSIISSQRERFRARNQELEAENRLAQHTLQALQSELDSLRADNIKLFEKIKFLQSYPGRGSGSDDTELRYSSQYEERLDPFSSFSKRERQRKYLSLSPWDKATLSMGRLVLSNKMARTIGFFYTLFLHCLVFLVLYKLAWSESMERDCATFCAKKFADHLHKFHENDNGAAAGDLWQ
inactive: [1] -0.07 | [2] 0.007 | [3] -0.003 | [4] -0.031 | [5] 0.051 | [6] 0.074 | [7] 0.077 | [8] -0.011 | [9] -0.049 | [10] 0.038

DTYMK (UniProt P23919)
UniProt P23919, sequence (P23919 whole entry, looked up): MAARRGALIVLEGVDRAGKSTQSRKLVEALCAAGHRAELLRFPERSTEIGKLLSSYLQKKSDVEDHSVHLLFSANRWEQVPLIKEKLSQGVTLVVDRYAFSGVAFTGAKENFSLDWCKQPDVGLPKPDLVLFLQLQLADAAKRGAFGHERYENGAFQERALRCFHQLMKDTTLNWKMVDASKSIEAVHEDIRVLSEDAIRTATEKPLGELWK
inactive: [1] -0.001 | [2] 0.05 | [3] 0 | [4] 0.015 | [5] -0.009 | [6] -0.017 | [7] -0.069 | [8] -0.1 | [9] -0.007 | [10] -0.011

ESS2 (UniProt Q96DF8)
inactive: [1] -0.085 | [2] 0.091 | [3] -0.024 | [4] -0.018 | [5] 0.032 | [6] -0.01 | [7] -0.013 | [8] -0.075 | [9] -0.01 | [10] -0.025

DDX39A (UniProt O00148)
inactive: [1] -0.018 | [2] -0.016 | [3] 0.02 | [4] 0.027 | [5] 0.015 | [6] 0.004 | [7] 0.017 | [8] 0.074 | [9] 0.076 | [10] 0.035

DUS2 (UniProt Q9NX74)
inactive: [1] -0.028 | [2] -0.022 | [3] -0.022 | [4] 0.04 | [5] -0.015 | [6] -0.004 | [7] 0.099 | [8] 0.039 | [9] 0.062 | [10] -0.062

EIF2S3 (UniProt P41091)
UniProt P41091, sequence (P41091 whole entry, looked up): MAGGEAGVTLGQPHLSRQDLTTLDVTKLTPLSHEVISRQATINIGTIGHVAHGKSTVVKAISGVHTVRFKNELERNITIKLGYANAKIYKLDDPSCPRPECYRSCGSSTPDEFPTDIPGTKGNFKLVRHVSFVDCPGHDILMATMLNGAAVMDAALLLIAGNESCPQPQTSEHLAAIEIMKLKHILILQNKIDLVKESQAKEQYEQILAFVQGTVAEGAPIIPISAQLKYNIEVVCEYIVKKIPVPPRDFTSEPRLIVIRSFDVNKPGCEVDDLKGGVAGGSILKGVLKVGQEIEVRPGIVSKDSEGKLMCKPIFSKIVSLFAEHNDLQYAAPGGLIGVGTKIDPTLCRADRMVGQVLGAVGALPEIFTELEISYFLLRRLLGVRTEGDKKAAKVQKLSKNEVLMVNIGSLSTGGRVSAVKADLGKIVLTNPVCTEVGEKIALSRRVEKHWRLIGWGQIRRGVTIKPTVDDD
inactive: [1] 0.02 | [2] 0 | [3] -0.006 | [4] -0.032 | [5] 0.102 | [6] -0.029 | [7] 0.007 | [8] 0.05 | [9] 0.028 | [10] -0.033

ESYT1 isoform 2 (UniProt Q9BSJ8)
inactive: [1] 0.117 | [2] -0.052 | [3] -0.007 | [4] 0.003 | [5] 0.045 | [6] 0.01 | [7] 0.048 | [8] 0.148 | [9] 0.116 | [10] 0.046
